Experimental data taken from PubChem BioAssay (EPA / NIEHS).
Calls of active or inactive are those of the source. How the source made its calls: active means hit-call score of the fitted dose curve at least 0.9, where 1 is the maximum; inactive means score below 0.9.

Legend:
[1] = APR_HepG2_NuclearSize_72hr: Apredica 72-hour HepG2 Assay for Nuclear Size (AID 2282925); conditions: high-content imaging, actives raise or lower the signal
Outline: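 HepG2; cpd 0.39–200 uM, 10 conc, duplicate; 72 h; DMSO 0.5% v/v; fix 3.7% formaldehyde 30 min RT; Triton permeabilization; Hoechst 2 ug/mL; HCS imaging 20x; nuclear diameter; gain/loss fit vs DMSO.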

[2] = ATG_CRE_CIS: Attagene CIS-FACTORIAL HepG2 Assay for human cAMP Responsive Element (CRE) binding protein 3 (AID 2282926); conditions: HepG2 CRE cis-reporter, Attagene multiplexed mRNA; actives raise or lower the signal
Outline: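 HepG2 cells transiently transfected with a multiplexed reporter library (CRE-driven unit among them) were dosed for 24 h. Reporter mRNA was quantified by RT-PCR, fluorescent labelling, HpaI digestion and capillary electrophoresis, with bidirectional fitting against DMSO baseline.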

[3] = target: CCAAT/enhancer-binding protein beta (Homo sapiens) (UniProt P17676); assay: ATG_C_EBP_CIS: Attagene CIS-FACTORIAL HepG2 Assay for human CCAAT/Enhancer Binding Protein (C/EBP) beta (AID 2282927); conditions: HepG2 Attagene cis-factorial transcription factor reporter; actives raise or lower the signal
Outline: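 Changes in reporter mRNA, rather than exogenous chimeric receptor activity, reflect native C/EBP signalling in transfected HepG2 cells dosed for 24 h; transcripts are detected by RT-PCR and capillary electrophoresis.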

[4] = ATG_CMV_CIS: Attagene CIS-FACTORIAL HepG2 Assay for human CMV (Internal Marker) (AID 2282928); conditions: HepG2 CMV promoter reporter, transcription factor profiling; actives raise or lower the signal;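 further: endpoint acts as a background internal control marker rather than a target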
Outline: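 Cell system: HepG2, transiently transfected multiple reporter units under cis promoters. Exposure: 24 h. Detection: RT-PCR, FAM labeling, HpaI digestion, capillary electrophoresis. Analysis: bidirectional, DMSO baseline.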

[5] = target: Aryl hydrocarbon receptor (Homo sapiens) (UniProt P35869); assay: ATG_Ahr_CIS: Attagene CIS-FACTORIAL HepG2 Assay for human Aryl Hydrocarbon Receptor (Ahr) (AID 2282930); conditions: HepG2 AhR cis-factorial reporter transcription; actives raise or lower the signal
Outline: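 HepG2, transient MRTU (cis) transfection, 24 h exposure. RNA → cDNA → PCR → 6-FAM primer extension → HpaI 2 h 37 C → CE. Fit: bidirectional, DMSO baseline.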

[6] = ATG_AP_1_CIS: Attagene CIS-FACTORIAL HepG2 Assay for human Activator Protein 1 (AP-1) (AID 2282931); conditions: HepG2 Attagene cis-factorial AP-1 reporter mRNA; actives raise or lower the signal
Outline: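 Cis-regulated reporter units transiently expressed in HepG2 report endogenous transcription-factor activity. Signal: reporter mRNA at 24 h, via RT-PCR and fluorescent capillary electrophoresis. Endpoint derived by bidirectional fitting, DMSO as negative control.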

[7] = ATG_AP_2_CIS: Attagene CIS-FACTORIAL HepG2 Assay for human Activator Protein 2 (AP-2) (AID 2282932); conditions: HepG2 AP-2 cis-reporter, Attagene transcription factor profiling; actives raise or lower the signal
Outline: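 Step one: transient transfection of HepG2 with reporter transcription units. Step two: 24 h chemical exposure. Step three: RNA extraction, RT-PCR, labelled fragment analysis by capillary electrophoresis; DMSO serves as baseline.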

[8] = ATG_BRE_CIS: Attagene CIS-FACTORIAL HepG2 Assay for human Bone Morphogenetic Protein (BMP) Response Element (BRE) (AID 2282933); conditions: HepG2 BMP response element reporter, Attagene transcription factor profiling; actives raise or lower the signal
Outline: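 HepG2 cells transiently transfected with CIS reporter units (endogenous TF activity, BMP response element), dosed 24 h. Reporter mRNA quantified by RT-PCR, fluorescent labelling and capillary electrophoresis; bidirectional fit vs DMSO baseline.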

[9] = target: Retinoic acid receptor alpha (Homo sapiens) (UniProt P10276); assay: ATG_DR5_RAR_CIS: Attagene CIS-FACTORIAL HepG2 Assay for human Retinoic Acid Receptor Alpha (RARE), DR5 submotif (AID 2282934); conditions: HepG2 Attagene cis-factorial RARE DR5 reporter, mRNA; actives raise or lower the signal;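 on AC50: reporter responds to endogenous RAR alpha beta and gamma in HepG2 not RARA alone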
Outline: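 HepG2, transient cis-reporter transfection, 24 h exposure. mRNA readout: RT-PCR, FAM label, HpaI cut, capillary electrophoresis. DMSO baseline, gain/loss fitting.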

[10] = ATG_E_Box_CIS: Attagene CIS-FACTORIAL HepG2 Assay for human Enhancer Box (E-box) (AID 2282936); conditions: HepG2 E-box cis-reporter transcription, actives raise or lower the signal
Outline: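 DMSO served as negative control and baseline for bidirectional fitting. Human hepatoma HepG2 cells, transiently transfected with cis-reporter constructs, were dosed 24 h; reporter mRNA read by RT-PCR and capillary electrophoresis.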

[11] = ATG_M_61_CIS: Attagene CIS-FACTORIAL HepG2 Assay for M61 Transcription Factor (Internal Marker) (AID 2282937); conditions: HepG2 Attagene CIS-FACTORIAL M61 internal marker reporter; actives raise or lower the signal
Outline: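 Background-control endpoint: HepG2 cells with cis-regulated reporter constructs, 24 h exposure, reporter mRNA detected via fluorescent primer extension and capillary electrophoresis; values from bidirectional fitting with DMSO baseline.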

[12] = ATG_EGR_CIS: Attagene CIS-FACTORIAL HepG2 Assay for human Early Growth Response 1 (EGR1) (AID 2282938); conditions: HepG2 Attagene CIS-FACTORIAL EGR reporter mRNA; actives raise or lower the signal
Outline: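 Endpoint derived by bidirectional fitting versus DMSO vehicle. Method: cis-promoter reporter units transfected into HepG2, 24 h dosing, RNA isolation, RT-PCR with 6-FAM primer extension and HpaI digestion, then capillary electrophoresis fluorescence detection.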

[13] = ATG_M_19_CIS: Attagene CIS-FACTORIAL HepG2 Assay for M19 Transcription Factor (Internal Marker) (AID 2282939); conditions: HepG2 Attagene CIS-FACTORIAL M19 internal marker reporter; actives raise or lower the signal
Outline: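 HepG2 cells transiently transfected with cis-regulated multiplexed reporter units, dosed 24 h. Reporter mRNA quantified by RT-PCR and capillary electrophoresis; internal background marker fitted bidirectionally versus DMSO.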

[14] = ATG_ERE_CIS: Attagene CIS-FACTORIAL HepG2 Assay for Estrogen Response Element (ERE) (AID 2282940); conditions: HepG2 ERE cis-reporter, Attagene RNA transcript; actives raise or lower the signal
Outline: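 HepG2 cells transiently transfected with multiplexed cis-element reporter units, measuring endogenous transcription factor activity; ERE reporter mRNA quantified after 24 h exposure by RT-PCR, fluorescent labelling, HpaI digestion and capillary electrophoresis. Bidirectional change versus DMSO.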

[15] = target: Hepatocyte nuclear factor 3-beta (Homo sapiens) (UniProt Q9Y261); assay: ATG_FoxA2_CIS: Attagene CIS-FACTORIAL HepG2 Assay for human Forkhead box A2 (FOXA2) (AID 2282942); conditions: HepG2 cis-reporter transcription factor activity, 24 h; actives raise or lower the signal
Outline: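 Measured: reporter mRNA induction or loss in HepG2 transiently carrying multiple cis-regulated reporter units, 24 h after dosing. Quantified by RT-PCR plus capillary electrophoresis, normalised to DMSO.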

[16] = ATG_FoxO_CIS: Attagene CIS-FACTORIAL HepG2 Assay for human Forkhead box O (FoxO) (AID 2282943); conditions: HepG2 Attagene cis-reporter, FoxO element, mRNA; actives raise or lower the signal
Outline: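 Human hepatoma HepG2 cells carry transiently introduced reporter transcription units controlled by cis promoter elements. Chemical treatment lasted 24 h, and mRNA signal was compared with DMSO.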

[17] = ATG_GATA_CIS: Attagene CIS-FACTORIAL HepG2 Assay for human GATA Binding Protein (AID 2282944); conditions: HepG2 GATA cis-element reporter, Attagene multiplex mRNA; actives raise or lower the signal
Outline: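 HepG2 cells transiently transfected with multiplexed cis-element reporter units measure endogenous GATA activity; after 24 h compound exposure, reporter mRNA quantified by RT-PCR and capillary electrophoresis. Changes fitted in both directions vs DMSO.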

[18] = target: Transcription factor E2F1 (Homo sapiens) (UniProt Q01094); assay: ATG_E2F_CIS: Attagene CIS-FACTORIAL HepG2 Assay for human E2F Transcription Factor 1 (AID 2282935); conditions: HepG2 Attagene cis-reporter, E2F reporter RNA transcripts; actives raise or lower the signal
Outline: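 Total RNA from 24 h-treated, reporter-transfected HepG2 cells undergoes DNase I treatment, oligo(dT) reverse transcription, PCR and 6-FAM primer extension before capillary electrophoresis.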

[19] = ATG_Ets_CIS: Attagene CIS-FACTORIAL HepG2 Assay for human Erythroblast Transformation Specific (ETS) (AID 2282941); conditions: HepG2 ETS cis-reporter transcription, actives raise or lower the signal
Outline: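 After transient cis-reporter transfection, HepG2 cells receive test chemical for 24 h. Reporter mRNA levels, measured by RT-PCR and capillary electrophoresis fluorescence, are analysed bidirectionally relative to the DMSO baseline.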

Measured: AC50

Chain of Aryl hydrocarbon receptor (Homo sapiens) (P35869 whole entry, looked up): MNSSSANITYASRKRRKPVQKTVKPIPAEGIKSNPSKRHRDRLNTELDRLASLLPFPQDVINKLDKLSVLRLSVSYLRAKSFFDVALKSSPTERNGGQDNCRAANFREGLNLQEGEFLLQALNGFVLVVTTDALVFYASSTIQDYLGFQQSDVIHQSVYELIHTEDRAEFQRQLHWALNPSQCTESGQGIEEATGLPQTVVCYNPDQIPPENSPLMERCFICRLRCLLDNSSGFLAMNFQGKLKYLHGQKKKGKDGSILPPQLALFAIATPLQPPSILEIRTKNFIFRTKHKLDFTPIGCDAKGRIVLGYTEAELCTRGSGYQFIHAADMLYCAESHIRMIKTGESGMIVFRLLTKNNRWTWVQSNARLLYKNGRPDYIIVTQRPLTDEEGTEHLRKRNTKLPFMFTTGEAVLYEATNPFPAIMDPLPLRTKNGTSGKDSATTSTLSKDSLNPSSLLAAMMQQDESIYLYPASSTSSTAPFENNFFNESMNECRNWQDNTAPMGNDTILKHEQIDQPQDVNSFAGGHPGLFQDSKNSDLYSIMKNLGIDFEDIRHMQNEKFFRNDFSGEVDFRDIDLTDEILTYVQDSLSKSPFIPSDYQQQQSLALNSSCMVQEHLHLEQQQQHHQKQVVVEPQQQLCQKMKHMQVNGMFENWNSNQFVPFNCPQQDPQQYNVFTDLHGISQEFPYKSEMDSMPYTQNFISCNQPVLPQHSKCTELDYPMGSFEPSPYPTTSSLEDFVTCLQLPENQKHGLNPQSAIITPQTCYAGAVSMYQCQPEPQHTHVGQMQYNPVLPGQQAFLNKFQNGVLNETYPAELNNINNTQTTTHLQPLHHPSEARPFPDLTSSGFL
Chain of Hepatocyte nuclear factor 3-beta (Homo sapiens) (Q9Y261 whole entry, looked up): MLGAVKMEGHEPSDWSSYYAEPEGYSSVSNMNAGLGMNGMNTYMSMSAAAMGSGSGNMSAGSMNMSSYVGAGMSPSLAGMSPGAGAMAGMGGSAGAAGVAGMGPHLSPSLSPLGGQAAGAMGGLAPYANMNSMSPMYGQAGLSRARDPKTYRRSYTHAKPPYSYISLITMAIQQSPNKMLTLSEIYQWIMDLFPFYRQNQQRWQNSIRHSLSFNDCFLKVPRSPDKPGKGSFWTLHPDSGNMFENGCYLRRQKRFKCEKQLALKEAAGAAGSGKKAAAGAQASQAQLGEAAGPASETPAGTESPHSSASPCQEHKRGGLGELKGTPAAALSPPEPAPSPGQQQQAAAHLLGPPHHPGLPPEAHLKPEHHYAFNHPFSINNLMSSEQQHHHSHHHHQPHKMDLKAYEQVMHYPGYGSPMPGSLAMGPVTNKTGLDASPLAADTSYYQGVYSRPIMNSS
Chain of Retinoic acid receptor alpha (Homo sapiens) (P10276 whole entry, looked up): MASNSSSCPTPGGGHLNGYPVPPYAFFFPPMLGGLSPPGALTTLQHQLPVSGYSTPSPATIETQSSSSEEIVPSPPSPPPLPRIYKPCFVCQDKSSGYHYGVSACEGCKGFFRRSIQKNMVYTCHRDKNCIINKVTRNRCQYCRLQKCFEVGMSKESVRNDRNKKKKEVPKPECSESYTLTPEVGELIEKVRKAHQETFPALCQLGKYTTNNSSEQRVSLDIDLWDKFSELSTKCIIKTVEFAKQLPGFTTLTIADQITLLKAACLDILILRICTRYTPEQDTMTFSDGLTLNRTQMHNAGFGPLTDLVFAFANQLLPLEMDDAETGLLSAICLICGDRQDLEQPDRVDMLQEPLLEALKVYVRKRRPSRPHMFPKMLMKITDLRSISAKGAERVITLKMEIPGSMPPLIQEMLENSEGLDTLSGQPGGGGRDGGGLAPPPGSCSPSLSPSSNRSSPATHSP
Chain of CCAAT/enhancer-binding protein beta (Homo sapiens) (P17676 whole entry, looked up): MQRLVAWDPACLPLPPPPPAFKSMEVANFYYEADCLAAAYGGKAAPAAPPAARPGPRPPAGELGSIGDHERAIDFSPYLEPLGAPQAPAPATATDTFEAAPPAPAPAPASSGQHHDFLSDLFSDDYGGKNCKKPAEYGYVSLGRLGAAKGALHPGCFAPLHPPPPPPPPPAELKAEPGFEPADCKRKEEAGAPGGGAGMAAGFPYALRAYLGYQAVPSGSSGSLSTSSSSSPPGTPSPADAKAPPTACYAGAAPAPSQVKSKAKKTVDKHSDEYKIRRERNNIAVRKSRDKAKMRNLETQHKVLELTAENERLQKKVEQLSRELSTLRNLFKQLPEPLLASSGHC
Chain of Transcription factor E2F1 (Homo sapiens) (Q01094 whole entry, looked up): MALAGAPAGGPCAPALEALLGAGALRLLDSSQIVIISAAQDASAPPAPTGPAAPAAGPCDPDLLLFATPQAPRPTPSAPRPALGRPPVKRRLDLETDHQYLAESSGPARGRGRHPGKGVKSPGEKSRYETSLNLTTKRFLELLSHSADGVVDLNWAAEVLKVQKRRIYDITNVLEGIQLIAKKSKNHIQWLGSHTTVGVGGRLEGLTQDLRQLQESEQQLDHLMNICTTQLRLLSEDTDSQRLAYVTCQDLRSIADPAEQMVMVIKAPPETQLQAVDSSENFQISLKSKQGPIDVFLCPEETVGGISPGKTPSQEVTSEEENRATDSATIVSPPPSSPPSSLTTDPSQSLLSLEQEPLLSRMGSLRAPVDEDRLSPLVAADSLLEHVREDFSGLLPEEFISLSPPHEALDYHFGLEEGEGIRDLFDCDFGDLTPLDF

COP(=S)(OC)Oc1ccc([N+](=O)[O-])cc1
inactive: [1] | [2] | [3] | [4] | [5] | [6] | [7] | [8] | [9] | [10] | [11] | [12] | [13] | [14] | [15] | [16] | [17]

CCCN(CCC)c1c([N+](=O)[O-])cc(C(F)(F)F)cc1[N+](=O)[O-]
active: [3] 2.59 µM | [4] 82.3 µM
inactive: [1] | [2] | [5] | [7] | [8] | [10] | [11] | [12] | [13] | [14] | [15] | [16] | [17]

CCOCN(C(=O)CCl)c1c(C)cccc1CC
inactive: [1] | [2] | [3] | [4] | [5] | [7] | [8] | [9] | [18] | [10] | [11] | [12] | [13] | [14] | [15] | [16] | [17]

C[C@H]1[C@H](c2ccc(Cl)cc2)SC(=O)N1C(=O)NC1CCCCC1
inactive: [1] | [2] | [3] | [5] | [7] | [9] | [10] | [11] | [13] | [14] | [19] | [15] | [16] | [17]
active: [4] 13.8 µM | [8] 17.7 µM | [12] 15.4 µM

CCC(C)(NC(=O)c1cc(Cl)c(C)c(Cl)c1)C(=O)CCl (stereo not drawn)
inactive: [1] | [2] | [3] | [4] | [5] | [7] | [8] | [9] | [10] | [11] | [12] | [13] | [14] | [15] | [16] | [17]

O=C(NC(=O)c1c(F)cccc1F)Nc1ccc(OC(F)(F)C(F)OC(F)(F)F)c(Cl)c1 (stereo not drawn)
active: [8] 14.2 µM
inactive: [1] | [2] | [3] | [4] | [5] | [7] | [10] | [11] | [12] | [13] | [14] | [15] | [16] | [17]

N#CN
inactive: [1] | [2] | [3] | [4] | [5] | [7] | [8] | [9] | [10] | [11] | [12] | [13] | [14] | [15] | [16] | [17]

N#Cc1c(Cl)c(Cl)c(Cl)c(C#N)c1Cl
active: [9] 0.167 µM
inactive: [1] | [2] | [3] | [4] | [5] | [7] | [8] | [10] | [11] | [12] | [13] | [14] | [15] | [16] | [17]

CNC(=O)CSP(=S)(OC)OC
inactive: [1] | [2] | [3] | [4] | [5] | [6] | [7] | [8] | [10] | [11] | [12] | [13] | [14] | [15] | [16] | [17]

CNC(=O)Oc1cccc(N=CN(C)C)c1
active: [2] 50 µM | [3] 50 µM | [4] 50 µM | [5] 93.9 µM | [8] 58.3 µM | [14] 91.4 µM | [16] 70.8 µM | [17] 33.6 µM
inactive: [1] | [7] | [9] | [18] | [10] | [11] | [12] | [13] | [19] | [15]

Cc1cc(C)nc(NC(=O)NS(=O)(=O)c2ccccc2C(=O)OC2COC2)n1
inactive: [1] | [2] | [3] | [4] | [5] | [7] | [9] | [10] | [11] | [13] | [19] | [15] | [16] | [17]
active: [8] 91 µM | [12] 79 µM | [14] 71 µM

O=C(Nc1ccccc1)Nc1cnns1
inactive: [1] | [2] | [3] | [5] | [7] | [9] | [10] | [11] | [13] | [14] | [15] | [16] | [17]
active: [4] 50 µM | [8] 50 µM | [12] 90.3 µM

COP(=S)(OC)Oc1ccc(SC)c(C)c1
inactive: [1] | [2] | [3] | [4] | [6] | [7] | [8] | [9] | [10] | [11] | [12] | [13] | [19] | [15] | [16] | [17]
active: [5] 10.6 µM | [14] 17.7 µM

OCCOc1ccccc1
inactive: [1] | [2] | [3] | [4] | [5] | [7] | [8] | [9] | [10] | [11] | [12] | [13] | [14] | [15] | [16] | [17]

CC1(C)C(C=C(Cl)Cl)C1C(=O)OC(C#N)c1ccc(F)c(Oc2ccccc2)c1 (stereo not drawn)
inactive: [1] | [2] | [3] | [4] | [5] | [6] | [7] | [8] | [10] | [11] | [12] | [13] | [14] | [15] | [16] | [17]
active: [9] 2.57 µM

O=[N+]([O-])c1c(Cl)c(Cl)c(Cl)c(Cl)c1Cl
inactive: [1] | [3] | [4] | [5] | [7] | [8] | [10] | [11] | [13] | [15] | [16] | [17]
active: [2] 32.2 µM | [9] 13.2 µM | [12] 90.8 µM | [14] 12.9 µM
